Source: PubChem (National Center for Advancing Translational Sciences (NCATS))
Rows were chosen to be rich in hits. Some 6.2% of all compounds tested hit in one or more screens of this group.
KinaseGlo FLuc: Kinase-Glo luciferase inhibition (counter-screen). Potency, µM (highest dose often 38.3 µM), for the others: at the highest dose activity change, negative = inhibition, actives largely listed as inhibitors. Kinase-Glo luciferase, ATP luminescence, 8 min. 0.28% of 200,000 active. AID 1379; also: nearly all actives have a fitted effect of over 60% in size
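Compound is pinned into ATP-containing buffer (10 uM ATP, imidazole pH 7.2, 7 mM MgCl2). Kinase-Glo luciferase reagent is then added. Light output is recorded following an 8-min room-temperature incubation.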
RORg inh: inhibitors of mouse ROR gamma transcriptional activity. Drosophila S2 Gal4-RORgamma UAS-luciferase reporter, 20 h. P51450. Potency, µM (series often up to 53.6 µM), for inactives: at the top dose activity change, negative = inhibition, usual class: inhibitors. AID 2551. 5.4% of 310,000 active; also: nearly all actives have a fitted effect of over 60% in size
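Luciferase reporter read in Schneider cells carrying Gal4-RORγ (mouse) and UAS-Photinus luciferase; cells given compound 1 h before 700 uM copper sulfate induction, then incubated 20 h at ambient temperature.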
Gal4-VP16 FLuc: counter-screen for ROR gamma inhibitors: Gal4-VP16 reporter. 3.5% of 310,000 active. Potency, µM (doses to about 53.6 µM), without a hit: at the highest dose activity, negative = inhibition, most hits filed as inhibitors. Drosophila S2 Gal4-VP16 UAS-luciferase, luminescence, 20 h;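 also: Gal4-VP16 expression switched on by copper sulfate through the metallothionein promoter; nearly all actives have a fitted effect of over 50% in size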
Starred values were filed as active, the others as inactive; ? = inconclusive; . = no result shown; ! = a repeat was not active; [ ] = dose if it differs, or a comment. Calls follow the shape of the dose curve; as a rule, active = well fitted curve in the direction sought with a large enough effect; inconclusive = small, poorly fitted or top-dose-only effect, or another doubt; inactive = no such curve, though single readings can be large; an effect the other way counts as inactive or inconclusive. % is scaled to controls: 0 for no effect and ±100 for the full control effect; potency is read from the fitted curve at half-maximal effect.

SMILES	KinaseGlo FLuc	RORg inh	Gal4-VP16 FLuc
CC1S/C(=N/N=C2CCC(C(C)(C)C)CC2)NC1=O (configuration not stated)	-1%	2.5µM*	5µM*
O=C(Nc1cccc(C(F)(F)F)c1)C1CCCCC1	-3%	12%	-4%
CCc1ccc(NC(=S)N2CCCCCCC2)cc1	1%	5.6µM*	?
CCCn1c(C2CCCN2c2nc(-c3cccc(Br)c3)cs2)nc2cc(Cl)c(Cl)cc21 (configuration not stated)	.	2.5µM*	5.6µM*
O=C(N/N=C/c1cccnc1)c1cc(-c2cccs2)nc2ccccc12	-1%	21%	4%
CCNC(=S)Nc1ccc(OCC)cc1	-5%	13µM*	?
CN1CCN(CC(=O)Nc2nc3c(s2)CCCC3)CC1	.	-11%	2%
Cc1cc(N2CCCC2=O)cc(C)c1CN1C(=O)c2ccccc2C1=O	0%	18%	-4%
CCOC(=O)c1ccc(NC(=S)Nc2ccc3[nH]c(=O)[nH]c3c2)cc1	.	8%	-22%
O=C(COC(=O)C(c1ccccc1)c1ccccc1)NCc1ccco1	0%	?	18µM*
COC(=O)c1ccc(C(=O)OC)c(NC(=O)C(C)(C)C)c1	0%	0%	-4%
CN(C(=O)COc1ccc(S(=O)(=O)N2CCOCC2)cc1[N+](=O)[O-])C1CCS(=O)(=O)C1 (configuration not stated)	.	3%	-4%
CC(C)c1ccc2c(c1)C1Cc3ccccc3C1N2 (configuration not stated)	-1%	?	?
COCC(C)NC(=O)COc1ccc(Cl)cc1Cl (configuration not stated)	2%	-32%	-10%
Cc1cccc(OCC(=O)NS(=O)(=O)c2ccc(Br)cc2)c1	.	36%	-6%
O=C(O)c1ccc(NC(=S)NC(=O)c2cccc(COc3ccccc3)c2)cc1	3%	41%	4%
O=C(Nc1cccnc1Cl)c1ccc(Cl)cc1	.	7%	17%
CCC(C)c1ccc(C(C)NC(=S)NCc2ccc(F)cc2)cc1 (configuration not stated)	.	2.8µM*	5µM*
O=C(Nc1ccc2c(c1)OCCO2)C1CCCN(S(=O)(=O)c2cnc[nH]2)C1 (configuration not stated)	-4%	-16%	2%
CS(=O)(=O)N1CCC2(CC1)CN(C(=O)Nc1ccccc1)C2	-1%	2%	0%
CCN1CCCc2cc(CN(CCN3CCOCC3)C(=S)Nc3ccc(C)cc3)ccc21	0%	3.5µM*	-20%[10 µM]
Cc1ccc(S(=O)(=O)N(C(=O)c2ccncc2)c2ccc(OC(=O)c3ccncc3)c3ccccc23)cc1	-2%	13µM*	?
CC(=O)C1=C(C)N(Cc2ccco2)C(=O)N[C@@H]1c1ccccc1	1%	-4%	-4%
COc1ccccc1-c1n[nH]c(=S)n1-c1ccccc1	4%	11µM*	?
COc1ccc(CN(C)C(=O)c2cnc(C)cn2)c(OC)c1OC	.	27%	-3%
SMILES	KinaseGlo FLuc	RORg inh	Gal4-VP16 FLuc
CN(C)c1ccc(C=Nc2ccccc2)cc1	1%	9%	3%
COc1ccc(/C(C)=N/N2C(=O)c3ccccc3NC2c2ccc(O)c(OC)c2)cc1 (configuration not stated)	.	?	-16%
Cn1c(=O)c(-c2ccccc2)nc2cnc(Oc3ccccc3)nc21	-1%	24%	-14%
CN(C)c1ncc2nc(CCc3ccccc3)c(=O)n(-c3ccccc3)c2n1	1%	2%	-7%
O=C(O)C(c1ccccc1)N1C(=O)/C(=C/c2cccs2)SC1=S (configuration not stated)	.	-23%	-10%
Cc1ccccc1C(=O)O/N=C(\c1ccccc1)c1ccccn1	-3%	?	?
Cc1ccc(NC(=S)Nc2ccc(OC(F)F)c(Cl)c2)cc1F	-1%	?	?
N#CC(=C=[N-])c1nc2ccccc2nc1-[n+]1cccc(NC(=O)c2ccccc2)c1	.	5µM*!	?
Cc1ccc(C(=O)CC(=O)c2ccc(C(C)(C)C)cc2)cc1	2%	?	?
CCOC(=O)CN(C)C(=O)CCc1nnc(-c2ccsc2)o1	-2%	14µM*	?
